PubChem BioAssay AID633 (Emory University Molecular Libraries Screening Center, 2007)
The campaign covered roughly 86,000 compounds. About 1,100 (1.3%) were called active. The sample holds actives, similar compounds and a random draw of the others, so the mix is not that of the screen. A number with no mark means an inactive call.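 The calls were made as follows: active = compounds whose percent inhibition of the receptor-coactivator binding signal exceeds about 50% in the single-dose screen (limit read from the data); inactive = the rest.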

target: Estrogen receptor beta (Homo sapiens) (UniProt Q92731); test: blockers of coactivator peptide binding to ERβ – biochemical, TR-FRET, ERβ LBD, SRC-1 peptide, primary screen (AID 633); details: TR-FRET ER-beta LBD / SRC1-Cy5 peptide binding; at 25.6 µM; hits give high values; receptor agonist-loaded with 1 µM estradiol;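 also: 0% = receptor plus peptide wells without compound and 100% = peptide-only wells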
Sequence (Q92731 whole entry, looked up, the tested form may be a part): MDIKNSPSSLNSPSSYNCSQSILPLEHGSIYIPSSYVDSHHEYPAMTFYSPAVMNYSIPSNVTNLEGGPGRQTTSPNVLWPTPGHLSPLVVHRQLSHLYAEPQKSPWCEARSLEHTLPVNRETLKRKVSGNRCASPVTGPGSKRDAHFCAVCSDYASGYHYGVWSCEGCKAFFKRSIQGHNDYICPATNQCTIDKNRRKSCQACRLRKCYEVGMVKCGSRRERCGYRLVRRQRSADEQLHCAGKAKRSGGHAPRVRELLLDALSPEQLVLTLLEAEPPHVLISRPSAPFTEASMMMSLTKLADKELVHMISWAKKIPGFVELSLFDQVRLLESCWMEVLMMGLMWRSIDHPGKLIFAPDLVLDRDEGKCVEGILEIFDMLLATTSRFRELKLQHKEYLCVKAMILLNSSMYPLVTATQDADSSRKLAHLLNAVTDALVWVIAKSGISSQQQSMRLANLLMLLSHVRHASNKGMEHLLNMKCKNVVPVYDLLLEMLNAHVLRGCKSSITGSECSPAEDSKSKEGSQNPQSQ

Compound | inhibition
C=CCn1c(SCc2cc(C(=O)OC)c(C)o2)nnc1-c1ccncc1 | 51.1% (active)
Cc1nc2c(c(=O)n1Cc1ccco1)c1nc3ccccc3nc1n2Cc1ccccc1 | 59.7% [fluorescence artefact?] (active)
C=CCc1ccc(OCCOc2cccc(/C=N/n3cnnc3)c2)c(OC)c1 | -5.22%
CCOC(=O)C1CSC(CC(=O)Nc2ccc(OCC)cc2)C(=O)N1 (centres undefined) | -12.7%
O=C(NCc1ccco1)c1ccc(Cn2c(=O)c3sccc3n(Cc3ccc(F)cc3)c2=O)cc1 | 18.4%
CCN(c1ccccc1)S(=O)(=O)c1ccc(NC(=O)C(C)(C)C)cc1 | 14.4%
COc1ccccc1NC(=O)CSc1nnc(C)n1CC1CCCO1 (centres undefined) | -11.8%
CC(NC(=O)CN1CCN(Cc2ccc(Cl)cc2)C1=O)c1ccc2c(c1)OCCO2 (centres undefined) | -8.28%
N#CC1=C(N)N(c2ccccc2)C2=C(C(=O)CCC2)C1c1ccccc1 (centres undefined) | -5.84%
O=C(NCCCCCCNC(=O)NCc1ccco1)NCc1ccco1 | -27.9%
COc1ccccc1NC(=O)C1CCCN(c2cc(C)nc3ncnn23)C1 (centres undefined) | -2.37%
Cn1c(NN)nc2sc3c(c2c1=O)CCC3 | -7.13%
Cc1cccc(-c2noc(-c3ccc(F)cc3)n2)c1 | -10.2%
COC(=O)c1[nH]c2cccc(C)c2c1NC(=O)CN1CCCc2ccccc21 | 34.3%
O=C(COc1ccccc1)Nc1nonc1NC(=O)COc1ccccc1 | 4.67%
Cc1ccc2nc(S(=O)(=O)O)[nH]c2c1 | 3.08%
COC(=O)c1cccc(NC(=O)CSc2nc(C)cc(=O)[nH]2)c1 | 50.1% [fluorescence artefact?] (active)
COc1ccc(N2C(=O)C3CCCN3C2c2cccc(OC)c2)cc1 (centres undefined) | -7%
C=CCn1c(=O)c2ccccc2n2c(SCC(=O)N3CCCc4ccccc43)nnc12 | -1.59%
C1=C(N2CCOCC2)/C(=C/c2nc3ccccc3[nH]2)CC1 | 72.1% (active)

Compound | inhibition
Cc1ccc(-n2c(SCC(=O)NCc3ccc4c(c3)OCO4)nnc2-c2cccnc2)c(C)c1 | -8.68%
COc1ccc(Cc2nnc(NS(=O)(=O)Cc3ccccc3)s2)cc1 | 39.9%
COc1ccc(-n2c(SCC(=O)Nc3sc4c(c3C#N)CCCC4)nnc2-c2ccc(O)cc2)cc1 | 60.9% [fluorescence artefact?] (active)
O=C(CCCn1c(SCC(=O)c2ccccc2)nc2ccccc2c1=O)NCC1CCCO1 (centres undefined) | -2.4%
Cc1ccc(/C=N/NC(=O)Cn2nc(C)c(Br)c2C)o1 | -11.6%
COC(=O)c1cccc(N(C(=O)c2ccco2)C(C(=O)NC2CCCC2)c2ccco2)c1 (centres undefined) | -14.4%
COc1ccc(S(=O)(=O)N/N=C\c2ccc(OC)c(COc3ccc(C)cc3[N+](=O)[O-])c2)cc1 | 27.5%
CCCc1noc2c1/C(=N\O)CCC2 | 1.64%
O=C(CSc1nnnn1-c1ccccc1)NCc1ccco1 | 17.8%
CCSc1ccccc1C(=O)NCc1ccc(OC)cc1 | 15.2%
C=CCn1c(CC(=O)Nc2cccc(OC)c2)nnc1SCC(=O)NC1CCCCC1 | -1.41%
Cc1ccc(OCC(=O)Nc2ccc(-c3nnc(-c4ccco4)o3)cc2)cc1 | 63.5% [fluorescence artefact?] (active)
O=C(Cn1nnc(-c2ccc3c(c2)OCO3)n1)NCc1ccco1 | 50.1% (active)
O/N=C1\CC2(Cc3nonc31)OCCO2 | 23%
CS(=O)(=O)N(CC(=O)Nc1ccc(Cl)c(Cl)c1)C1CCCCC1 | -2.05%
Cc1cccc(-n2c(Cc3cc(=O)[nH]c(=O)[nH]3)nnc2SC(C)C)c1 | 51.8% [fluorescence artefact?] (active)
COc1cccc2cc(C(=O)N3CCN(C(=O)c4ccccc4)CC3)c(=O)oc12 | -4.03%
CCCCCCNC(=O)CSc1nccn1Cc1ccccc1 | -2.58%
O=C(Nc1ccccc1)c1ccc2c(c1)OCO2 | 35.7%
